Measurements: PubChem BioAssay AID1159577 (Broad Institute, 2015)
In all, about 1,300 compounds went through this assay and about 240 (18%) were called active. Roughly 8% stayed inconclusive and do not appear here. How the calls were made is not given here. Not all results are given here. Entries with a potency or affinity are not part of this list.

experiment: toxicity to human hepatoma HepG2 cells – cell-based, cherry-picked samples, cytotoxicity control, dose response (AID 1159577); settings: HepG2 cytotoxicity counterscreen, plate reader; series mostly up to 19.5 µM

| SMILES | outcome |
| --- | --- |
| CO[C@@H]1CN(C)C(=O)c2ccc(NC(=O)c3cc(C)on3)cc2OC[C@@H](C)N(S(=O)(=O)c2cccc(C)c2)C[C@H]1C | inactive |
| CCC(=O)N1CCC2(CC1)CN(Cc1cccc(OC)c1)[C@@H](CO)c1[nH]c3cc(OC)ccc3c12 | inactive |
| C[C@@H]1CN([C@H](C)CO)C(=O)c2c(c3ccccc3n2C)-c2ccccc2CO[C@@H]1CN(C)C(=O)c1cc(Cl)cc(Cl)c1 | inactive |
| COc1ccc(CN2C[C@H](C)[C@@H](OC)CN(C)C(=O)c3cc(NC(=O)c4nc5ccccc5s4)ccc3OC[C@@H]2C)cc1 | inactive |
| CCCNC(=O)Nc1ccc2c(c1)C(=O)N(C)C[C@H](OC)[C@@H](C)CN(C(=O)C1CCOCC1)[C@@H](C)CO2 | inactive |
| C/C=C/c1ccc2c(c1)[C@H]1[C@H](CCN1C(=O)c1ccc3c(c1)OCO3)[C@H](CO)N2 | inactive |
| C/C=C/c1ccc2c(c1)[C@H]1[C@H](CCN1S(=O)(=O)c1cccc(F)c1)[C@@H](CO)N2 | inactive |
| C[C@@H]1CN([C@@H](C)CO)S(=O)(=O)c2ccc(/C=C/c3ccccc3)cc2O[C@H]1CN(C)C(=O)c1ccc2c(c1)OCO2 | inactive |
| C/C=C/c1ccc(C2[C@H]3CNC[C@@H]2N3Cc2cc(F)ccc2F)cc1 (stereo not given in full) | inactive |
| C[C@@H]1CN([C@@H](C)CO)C(=O)c2cc(NC(=O)Nc3ccccc3)ccc2O[C@@H]1CN(C)C(=O)Nc1cccc2ccccc12 | inactive |
| COc1ccc2c3c([nH]c2c1)[C@@H](CO)N(Cc1ccccc1Cl)CC31CCN(C(=O)C2CC2)CC1 | inactive |
| CCC(=O)N1CC2(C1)CN(Cc1ccc(Cl)cc1)[C@@H](CO)c1[nH]c3cc(OC)ccc3c12 | inactive |
| C/C=C/c1ccc2c(c1)[C@H]1[C@H](CCN1S(=O)(=O)c1ccccc1C)[C@@H](CO)N2 | inactive |
| CO[C@@H]1CN(C)C(=O)c2cc(NC(C)=O)ccc2OC[C@@H](C)N(C(=O)Cc2cccnc2)C[C@H]1C | inactive |
| O=C(C[C@H]1C[C@@H]2c3cc(NC(=O)Nc4ccccc4)ccc3O[C@@H]2[C@H](CO)O1)NCc1ccccc1 | inactive |
| C[C@@H]1CN([C@H](C)CO)S(=O)(=O)c2ccc(C3=CCCCC3)cc2O[C@H]1CN(C)C(=O)Cc1ccncc1 | inactive |
| CCC(=O)N1[C@H](CO)[C@H](c2ccccc2)[C@@H]1CN(CC)C(=O)c1cccc(F)c1 | inactive |
| CN(C)CC(=O)N1[C@H](CO)[C@H](c2ccc(-c3cccc(C(=O)N(C)C)c3)cc2)[C@@H]1C#N | inactive |
| CCCN1[C@H](CO)[C@H](c2ccc(C3=CCCC3)cc2)[C@H]1CN(C(C)=O)C1CCCC1 | inactive |
| CO[C@@H]1CN(C)C(=O)c2cc(NC(=O)C3CC3)ccc2OC[C@H](C)N(CC2CCCC2)C[C@H]1C | inactive |
| CCc1sc(N2[C@@H](C#N)[C@@H](c3ccccc3-c3ccccc3)[C@@H]2CO)nc1C | inactive |
| CC(C)CNC[C@@H]1[C@@H](c2ccccc2)[C@@H](CO)N1Cc1ccc(F)cc1 | inactive |

| SMILES | outcome |
| --- | --- |
| CN1c2ccc(C#Cc3cccnc3)cc2[C@@H]2[C@@H](CCN2C(=O)C2CCC2)[C@@H]1CO | inactive |
| CNC[C@@H]1Oc2cc(C#Cc3cccnc3)ccc2S(=O)(=O)N([C@H](C)CO)C[C@H]1C | inactive |
| COc1cc(CN2CC3(CCN(C(=O)c4cccnc4)CC3)c3c([nH]c4cc(OC)ccc34)[C@@H]2CO)cc(OC)c1 | inactive |
| COc1ccccc1S(=O)(=O)N(C)C[C@@H]1OCc2ccccc2-c2c(n(C)c3ccccc23)C(=O)N([C@@H](C)CO)C[C@@H]1C | inactive |
| C[C@H](CO)N1C[C@H](C)[C@@H](CN(C)S(=O)(=O)c2cccc(F)c2)OCc2ccccc2-c2c(n(C)c3ccccc23)C1=O | inactive |
| C[C@H]1CN([C@@H](C)CO)C(=O)c2c(c3ccccc3n2C)-c2ccccc2CO[C@@H]1CN(C)Cc1cccc(O)c1 | inactive |
| COc1ccccc1S(=O)(=O)N(C)C[C@H]1OCc2ccccc2-c2c(n(C)c3ccccc23)C(=O)N([C@@H](C)CO)C[C@@H]1C | inactive |
| C[C@H](CO)N1C[C@H](C)[C@@H](CN(C)Cc2ccc(Oc3ccccc3)cc2)OCc2ccccc2-c2c(n(C)c3ccccc23)C1=O | inactive |
| COc1cccc(CN(C)C[C@H]2OCc3ccccc3-c3c(n(C)c4ccccc34)C(=O)N([C@H](C)CO)C[C@@H]2C)c1 | inactive |
| C[C@H](CO)N1C[C@H](C)[C@@H](CN(C)Cc2cccc(C(=O)Nc3ccccc3N)c2)OCc2ccccc2-c2c(n(C)c3ccccc23)C1=O | inactive |
| C[C@@H]1CN([C@H](C)CO)C(=O)c2c(c3ccccc3n2C)-c2ccccc2CO[C@@H]1CN(C)Cc1cccc(F)c1 | inactive |
| C[C@H]1CN([C@@H](C)CO)C(=O)c2c(c3ccccc3n2C)-c2ccccc2CO[C@H]1CN(C)C(=O)Nc1ccc(-c2ccccc2)cc1 | inactive |
| C[C@H](CO)N1C[C@H](C)[C@H](CN(C)S(=O)(=O)c2ccc(Cl)cc2)OCc2ccccc2-c2c(n(C)c3ccccc23)C1=O | inactive |
| Cc1ccc(S(=O)(=O)N(C)C[C@H]2OCc3ccccc3-c3c(n(C)c4ccccc34)C(=O)N([C@H](C)CO)C[C@@H]2C)cc1 | inactive |
| O=C(C[C@H]1C[C@H]2c3cc(NC(=O)Cc4ccncc4)ccc3O[C@H]2[C@H](CO)O1)NCc1ccccc1 | inactive |
| COc1cccc(NC(=O)N(C)C[C@@H]2Oc3cc(C#Cc4ccccc4)ccc3S(=O)(=O)N([C@H](C)CO)C[C@@H]2C)c1 | inactive |
| COc1ccc(S(=O)(=O)N(C)C[C@H]2Oc3ncc(-c4ccncc4)cc3C(=O)N([C@H](C)CO)C[C@@H]2C)cc1 | inactive |
| COc1ccc(C#Cc2ccc3c(c2)O[C@@H](CN(C)C(=O)Nc2cccc(OC)c2)[C@H](C)CN([C@H](C)CO)S3(=O)=O)cc1 | inactive |
| C[C@@H]1CN([C@@H](C)CO)C(=O)c2cccc(NC(=O)c3cnccn3)c2O[C@@H]1CN(C)Cc1ccc(-c2ccccc2)cc1 | inactive |
| COc1ccc(NC(=O)N2CCC3(CC2)CN(C(=O)C2CCC2)[C@@H](CO)c2c3c3ccc(OC)cc3n2C)cc1 | inactive |
| C[C@@H]1CN([C@@H](C)CO)C(=O)c2c(c3ccccc3n2C)-c2ccccc2CO[C@@H]1CN(C)C(=O)[C@H](C)c1ccccc1 | inactive |
| C[C@H](CO)N1C[C@H](C)[C@@H](CN(C)C(=O)[C@H](C)c2ccccc2)OCc2ccccc2-c2c(n(C)c3ccccc23)C1=O | inactive |

| SMILES | outcome |
| --- | --- |
| CO[C@@H]1CN(C)C(=O)c2ccc(NC(=O)NC(C)C)cc2OC[C@@H](C)N(Cc2ccccc2)C[C@H]1C | inactive |
| COc1cccc(NC(=O)N2[C@H](CO)[C@H](c3ccccc3)[C@H]2CNCC(C)C)c1 | inactive |
| COc1ccc(-c2ccccc2[C@H]2[C@@H](C#N)N(C(=O)NC3CCCC3)[C@H]2CO)cc1 | inactive |
| C[C@@H]1CN([C@@H](C)CO)C(=O)Cc2cc(NC(=O)Nc3ccc4c(c3)OCO4)ccc2O[C@@H]1CN(C)CC1CC1 | inactive |
| COc1ccc(NC(=O)Nc2ccc3c(c2)CC(=O)N([C@H](C)CO)C[C@H](C)[C@@H](CN(C)CC2CCCCC2)O3)cc1 | inactive |
| C[C@@H]1CN([C@@H](C)CO)C(=O)c2cc(NC(=O)Nc3ccc(C(F)(F)F)cc3)ccc2O[C@H]1CN(C)C(=O)Nc1cccc2ccccc12 | inactive |
| C[C@H](CO)N1C[C@H](C)[C@H](CN(C)CC2CC2)Oc2ccc(NC(=O)Nc3cccc4ccccc34)cc2CC1=O | inactive |
| C[C@@H]1CN([C@@H](C)CO)C(=O)c2cc(NC(=O)C3CC3)ccc2O[C@H]1CN(C)CC1CCCCC1 | inactive |
| C[C@H](CO)N1C[C@H](C)[C@H](CN(C)CC2CC2)Oc2ccc(NS(=O)(=O)c3ccc(Cl)cc3)cc2CC1=O | inactive |
| COc1ccc(C#Cc2ccc3c(c2)O[C@@H](CN(C)S(=O)(=O)c2ccccc2F)[C@@H](C)CN([C@H](C)CO)S3(=O)=O)cc1 | inactive |
| OC[C@@H]1[C@@H](c2ccccc2)C2(CN(CC3CC3)C2)N1Cc1ccc(F)cc1 | inactive |
| COCC(=O)Nc1ccc2c(c1)C(=O)N(C)C[C@H](OC)[C@H](C)CN(Cc1cc(F)ccc1F)[C@H](C)CO2 | inactive |
| COc1ccc(S(=O)(=O)N(C)C[C@H]2Oc3c(NC(=O)Nc4cccc5ccccc45)cccc3C(=O)N([C@@H](C)CO)C[C@H]2C)cc1 | inactive |
| COc1ccc(S(=O)(=O)Nc2cccc3c2O[C@H](CN(C)Cc2ccc(-c4ccccc4)cc2)[C@@H](C)CN([C@H](C)CO)C3=O)cc1 | inactive |
| COc1ccc(NC(=O)N(C)C[C@H]2Oc3c(NC(=O)Nc4ccccc4)cccc3C(=O)N([C@@H](C)CO)C[C@H]2C)cc1 | inactive |
| COc1ccc(S(=O)(=O)N(C)C[C@@H]2Oc3c(NC(=O)Nc4cccc5ccccc45)cccc3C(=O)N([C@H](C)CO)C[C@@H]2C)cc1 | inactive |
| COc1ccc(CN(C)C[C@@H]2Oc3c(NC(=O)c4ccc(-c5nccs5)cc4)cccc3C(=O)N([C@@H](C)CO)C[C@H]2C)cc1 | inactive |
| C[C@H](CO)N1C[C@H](C)[C@@H](CN(C)Cc2ccc(-c3ccccc3)cc2)Oc2c(NC(=O)c3ccc(-c4nccs4)cc3)cccc2C1=O | inactive |
| COc1ccc2c3c([nH]c2c1)[C@H](CO)N(Cc1ccc(F)cc1)CC31CCN(C(C)=O)CC1 | inactive |
| CNC[C@H]1Oc2ncc(-c3ccc(OC)cc3)cc2C(=O)N([C@H](C)CO)C[C@H]1C | inactive |
| C[C@@H]1CN([C@@H](C)CO)C(=O)c2cc(NC(=O)Nc3ccc4c(c3)OCO4)ccc2O[C@H]1CN(C)C(=O)Nc1cccc2ccccc12 | inactive |
